Bioassay records deposited in PubChem by National Center for Advancing Translational Sciences (NCATS).
TDP1 cell CPT – growth inhibition of DT40 Tdp1-/-;hTDP1 cells with camptothecin (screen for TDP1 inhibitors). chicken DT40 Tdp1-/-;hTDP1 cells + 20 nM CPT, ATP luminescence, 48 h. Potency, µM (doses to about 46.2 µM), for the others: at the highest dose activity change, negative = growth inhibition, usual class: inhibitors. 12% of 420,000 active. AID 686979; note: potency is the fitted concentration of half-maximal effect; nearly all actives have a fitted effect of over 55% in size
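Chicken DT40 Tdp1-/- cells complemented with human TDP1, 400 cells/well, exposed to compounds plus 20 nM camptothecin for at least 48 h at 37 C; viability read as ATP content by CellTiter-Glo luminescence.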
ELG1 DNA repair – ELG1-dependent DNA repair inhibition. HEK293T ELG1-luciferase reporter, luminescence, 16 h; DNA damage induced by 5-fluorouridine. Potency, µM (titrated, usually from 46.1 µM), without a hit: at the highest dose activity change, negative = inhibition, actives largely listed as inhibitors. 2.3% of 330,000 active. AID 504467; note: potency is the fitted concentration of half-maximal effect; nearly all actives have a fitted effect of over 55% in size
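Reporter activity after DNA damage by 5-fluorouridine is monitored. Compound-treated cells incubate 16 hr at 37 °C, then ONE-Glo is added for 30 min before luminescence reading.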
RORg inh – blocks mouse ROR gamma transcriptional activity; P51450; Drosophila S2 Gal4-RORgamma UAS-luciferase reporter, 20 h; Potency, µM (doses to about 53.6 µM), for inactives: at the top dose activity change, negative = inhibition, hits mostly inhibitors; 5.4% of 310,000 active; note: potency is the fitted concentration of half-maximal effect; nearly all actives have a fitted effect of over 60% in size
Target sequence (P51450 whole entry, looked up, the tested form may be a part): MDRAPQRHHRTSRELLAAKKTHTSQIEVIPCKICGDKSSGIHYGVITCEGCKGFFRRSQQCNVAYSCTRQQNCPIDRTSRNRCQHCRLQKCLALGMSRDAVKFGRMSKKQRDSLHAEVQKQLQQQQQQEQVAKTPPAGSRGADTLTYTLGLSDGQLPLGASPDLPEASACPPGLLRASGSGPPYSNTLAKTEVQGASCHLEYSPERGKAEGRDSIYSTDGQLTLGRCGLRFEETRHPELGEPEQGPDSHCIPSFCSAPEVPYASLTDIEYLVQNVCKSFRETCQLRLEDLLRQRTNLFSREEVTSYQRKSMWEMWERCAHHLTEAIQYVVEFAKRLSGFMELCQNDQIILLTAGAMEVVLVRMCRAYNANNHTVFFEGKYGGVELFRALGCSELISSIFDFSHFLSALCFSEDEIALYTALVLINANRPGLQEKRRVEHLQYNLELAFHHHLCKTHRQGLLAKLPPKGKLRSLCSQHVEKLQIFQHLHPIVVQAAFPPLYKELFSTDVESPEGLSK
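Schneider cells (Drosophila), stable Gal4 DBD–ROR gamma + UAS-luc; 1 hr cmpd preincubation; Cu2+ induction 700 uM final; 20 hr ambient; luminescence.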
IL-1B inflam inh – inhibitors of inflammasome signaling (IL-1 beta secretion) | THP-1 LPS/ATP IL-1B secretion, AlphaLISA, 16 h; active compounds read low | activity change, % at 57.5 µM | 4.7% of 360,000 active | AID 743279; in the data active = activity change below about -50%; inconclusive = mostly about -30% to -49%
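Secreted IL-1B measured by AlphaLISA bead assay after 16 h compound exposure of THP-1 cells; compounds (final up to 57.5 uM) added 1 h before LPS (250 ng/mL) and ATP (1.25 mM) stimulation; lower signal means less secretion.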
Gal4-VP16 FLuc – inhibits Gal4-VP16 luciferase reporter, ROR gamma counter-screen; Drosophila S2 Gal4-VP16 UAS-luciferase, luminescence, 20 h; Potency, µM (doses to about 53.6 µM), for the others: at the highest dose activity, negative = inhibition, usual class: inhibitors; 3.5% of 310,000 active; AID 2546;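 note: Gal4-VP16 expression switched on by copper sulfate through the metallothionein promoter; potency is the fitted concentration of half-maximal effect; nearly all actives have a fitted effect of over 50% in size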
DT40 TDP1 no CPT – qHTS for Inhibitors of human tyrosyl-DNA phosphodiesterase 1 (TDP1): qHTS in cells in absence of CPT; DT40 Tdp1-/- hTDP1 cells, no CPT, ATP luminescence, 48 h; Potency, µM (top dose mostly 46.2 µM), inactives show top-dose activity change, negative = growth inhibition, most hits filed as inhibitors; 15% of 420,000 active; AID 686978, 2013; note: potency is the fitted concentration of half-maximal effect; nearly all actives have a fitted effect of over 55% in size
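Luminescent ATP content (CellTiter-Glo) served as the growth readout. Knockout chicken DT40 cells expressing human TDP1 were exposed to compounds without camptothecin for a minimum 48 hr at 37 °C.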
Starred values were filed as active, the others as inactive; ? = inconclusive; · = no result shown; [ ] = another dose, or the depositor's remark. Only some compounds are listed: those with a hit (about 21% of all), similar ones and a draw of the others. Unless noted, calls come from the whole dose curve; as a rule, active = well fitted curve in the direction sought with a large enough effect; inconclusive = small, poorly fitted or top-dose-only effect, or another doubt; inactive = no such curve, though single readings can be large; an effect the other way counts as inactive or inconclusive. % is set by controls: 0 for no effect and ±100 for the full control effect.

SMILES	TDP1 cell CPT	ELG1 DNA repair	RORg inh	IL-1B inflam inh	Gal4-VP16 FLuc	DT40 TDP1 no CPT
CCOC(=O)C1=C(CSc2nc3c(cc2C#N)CN(C)CC3)OC(N)=C(C#N)C1c1ccc(F)cc1 (stereo not drawn)	?	19%	15%	-2	-9%	?
CC(=O)c1ccc(NC(=O)c2ccc(S(=O)(=O)N3CCCC3)cc2)cc1	?	-6%	?	0	7%	16µM*
CCSc1nc2sc3c(c2c(=O)n1CC)CC(C)(C)OC3	?	-11%	1%	-1	-5%	?
Cc1ccc(S(=O)(=O)/N=C(\N)Nc2nc(C)c3ccccc3n2)cc1	-1%	-4%	23%	-21	-15%	-2%
CN(C)CCN(C)C1CN(Cc2ccc(F)cc2)S(=O)(=O)C1 (stereo not drawn)	-9%	·	·	0	·	-12%
Cc1ccc(Sc2ccccc2CN(C)C)c(N)c1	·	·	-2%	·	2%	·
COc1cc(/C=N/NC(=O)c2cc(-c3ccccc3Cl)nc3ccccc23)cc(OC)c1O	?	·	·	-10	·	6.5µM*
Cc1ccccc1CC(=O)Nc1ccc2c(c1)c(=O)n(C)n2-c1cccs1	?	·	·	0	·	3.3µM*
Cc1ccc(S(=O)(=O)c2c(C(=O)c3ccccc3)cnc3cc4c(cc23)OCCO4)cc1	?	?	?	-61*	-5%	21µM*
C(=C\c1ccccc1)/CN1CCN(C(c2cccc3ccccc23)c2nnnn2Cc2ccccc2)CC1 (stereo not drawn)	16µM*	·	·	?	·	16µM*
CCc1nc2sc3c(c2c(=S)[nH]1)CC(C)(C)OC3	?	11%	2µM*	28	6.3µM*	?
COC(=O)c1cn(CC(C)n2c(=O)c3ccccc3n2Cc2cc(C(C)C)no2)nn1 (stereo not drawn)	11%	·	·	18	·	19%
COc1ccc(Cl)cc1NC(=O)C/C(C)=N/NC(=O)c1ccccc1[N+](=O)[O-]	-16%	-1%	?	-8	?	-15%
CCOc1ccc(S(=O)(=O)N(CC(=O)NCCc2ccc(OC)cc2)c2ccccc2)cc1	-5%	·	·	·	·	3%
Cc1ccccc1Nc1nn2c(=O)c3ccc(C(=O)N4CCCC(C)C4)cc3nc2s1 (stereo not drawn)	15µM*	·	·	0	·	16µM*
CCCC/C=C1/CCC(CN(C)C)C1=O (stereo not drawn)	2.1µM*	·	·	-28	·	2.3µM*
COc1ccc(C(=O)N2CCCCC2c2cc(C(=O)NCc3ccc(F)cc3)no2)cc1 (stereo not drawn)	16µM*	·	·	-11	·	?
Cc1c(C(=O)N2CCCC2(C)C(=O)NCC(C)C)oc2ccccc12 (stereo not drawn)	-15%	·	·	12	·	-15%
COc1ccc(NC(=S)N2CCC(Cc3ccccc3)CC2)cc1OC	?	-24%	13µM*	20	16µM*	?
O=C(c1cccs1)c1cn(CCOc2ccccc2F)c2ccccc12	?	·	·	·	·	18µM*
CCc1cc2c(cc3c(=O)n(CC(=O)N4CCC(C)CC4)nc(CC)n32)s1	16µM*	·	·	·	·	?
COC(=O)[C@]1(C)CCC[C@@]2(C)C3CC[C@@]4(C)C[C@]3(CCC21)CC(=O)N4Cc1ccc(OC)cc1 (stereo partly drawn)	12µM*	7%	·	?	·	6.5µM*
COn1c(-c2ccccc2)nc2c1CCc1c-2no[n+]1[O-]	?	22%	-18%	-63*	-2%	?
O=C(NC1CCC(=O)N(CCSc2ccccc2)CC1)OCc1ccccc1 (stereo not drawn)	?	-17%	35%	15	13%	16µM*
CC(=O)c1ccc2c(c1)Cc1cc(C(C)=O)ccc1-2	-13%	?	?	-28	-16%	-20%
SMILES	TDP1 cell CPT	ELG1 DNA repair	RORg inh	IL-1B inflam inh	Gal4-VP16 FLuc	DT40 TDP1 no CPT
COc1ccccc1CN1CCC2(CC1)c1ccccc1[C@@H](NC(=O)c1ccco1)[C@@H]2OC	-17%[9.04 µM]	·	·	·	·	-24%
COC(=O)c1cc(C)nc2c1c(=O)nc(SCc1ccccc1F)n2C1CC1	-3%	·	·	·	·	-18%
O=C(CN1CCN(Cc2cccc(C(F)(F)F)c2)CC1)NCC(=O)Nc1ccc(F)c(F)c1F	?	·	·	-14	·	?
O=C(COCc1ccccc1)N[C@@H]1c2ccccc2CC[C@@H]1OCc1ccccc1	?	?	·	-51*	·	?
COc1cc(C2CC(=O)c3c([nH]c(C(=O)OC4CCCCC4)c3C)C2)cc(OC)c1OC (stereo not drawn)	1.8µM*	·	·	·	·	2.1µM*
CC[C@@H](C)[C@@H](N)C1=N[C@H](C(=O)N[C@@H](CC(C)C)C(=O)N[C@@H](CCC(=O)O)C(=O)N[C@@H](C(=O)N[C@@H]2CCCCNC(=O)[C@@H](CC(N)=O)NC(=O)[C@@H](CC(=O)O)NC(=O)[C@@H](Cc3cnc[nH]3)NC(=O)[C@@H](Cc3ccccc3)NC(=O)[C@@H]([C@H](C)CC)NC(=O)[C@@H](CCCN)NC2=O)[C@@H](C)CC)CS1	11%	·	·	·	·	-12%
CC(=O)Nc1ccc(OCc2ccccc2)cc1[N+](=O)[O-]	-13%	·	·	-13	·	-20%
S=c1[nH]nc(-c2ccccc2)n1/N=C/c1cccs1	-1%	15%	4µM*	43	-1%[0.365 µM]	-18%
COc1ccc(CC(=O)NCCCCc2ccccc2)cc1OC	-3%	·	·	-11	·	?
Cc1ccc(C(=O)NNC(=O)c2ccoc2C)s1	?	?	·	2	·	-11%
Cc1cccc(NC(=S)/N=C(\N)Nc2nc(C)c3cc(C)ccc3n2)c1	21µM*	-18%	7.1µM*	?	4.5µM*	23µM*
C[C@@H]1CN([C@@H](C)CO)C(=O)Cc2cc(NC(=O)Nc3cccc4ccccc34)ccc2O[C@@H]1CN(C)Cc1ccc(C(F)(F)F)cc1	?	?	·	·	·	16µM*
Cc1c(C(=O)N2CCC(Cc3ccccc3)CC2)cccc1[N+](=O)[O-]	?	-1%	1%	-104*	5%	?
COCC(=O)Nc1cc([N+](=O)[O-])ccc1C	23µM*	-5%	1%	-5	-2%	?
COc1ccc2c(c1)c1c(c(=O)n(Cc3ccccc3)c(=O)n1Cc1ccccc1)n2C	-17%	·	·	·	·	-1%
COc1ccc(N2C(=NC(=O)CC3CCCCC3)SC3CS(=O)(=O)CC32)cc1 (stereo not drawn)	-24%	9%	-13%	31	15%	1%
O=C(/C=C/[C@H]1O[C@@H](n2cnc3c(NC(=O)c4ccccc4)ncnc32)[C@H](O)[C@@H]1O)NCC1CCCO1 (stereo partly drawn)	17%	·	·	?	·	3%
CC1CCN(c2ncnc3c2cnn3-c2ccc(F)cc2)CC1	-7%	·	·	·	·	?
CN(C)CCCN(C(=O)CCc1ccccc1)c1nc2ccc(Cl)cc2s1	23µM*	-4%	-23%	·	?	23µM*
